From PubChem BioAssay (NCI)
Values joined by “and” are separate entries in the source; they are usually repeats but may differ in a detail not shown here. Equal values may be shown once. The panel holds about 83,000 compounds, 20% with a hit somewhere; the sample as a whole holds those more often.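 Each cell line was grown in a 96-well plate and treated with one concentration of compound for 48 hours. Values below 10 were considered active.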 Active and inactive are the calls of the source.

What was measured:
Assay in all cases: NCI-60 one-dose screen, 48 h (100 = growth as untreated, 0 = no growth, -100 = all killed)
Conditions in all cases: 10 µM unless noted
HCT-15 colon = tested on: HCT-15 colon
SNB-75 CNS = tested on: SNB-75 CNS
SNB-19 CNS = tested on: SNB-19 CNS
U251 CNS = tested on: U251 CNS
PC-3 prostate = tested on: PC-3 prostate
SK-MEL-5 melanoma = tested on: SK-MEL-5 melanoma
UACC-62 melanoma = tested on: UACC-62 melanoma
LOX IMVI melanoma = tested on: LOX IMVI melanoma
SK-MEL-28 melanoma = tested on: SK-MEL-28 melanoma

Measured: growth

C/C(=C\c1ccccc1)C(O)C(=O)c1nc2ccc([N+](=O)[O-])cc2[nH]c1=O (stereo not drawn)
inactive: HCT-15 colon 100% | SNB-75 CNS 88.6% | SNB-19 CNS 85.5% | U251 CNS 83.2% | PC-3 prostate 79.7% | SK-MEL-5 melanoma 82.6% | UACC-62 melanoma 72.3% | LOX IMVI melanoma 75.9% | SK-MEL-28 melanoma 112%

CCCCC/C(C)=N\NC(N)=S
inactive: HCT-15 colon 79.4% | SNB-75 CNS 86.6% | SNB-19 CNS 105% | U251 CNS 80.2% | PC-3 prostate 89.4% | SK-MEL-5 melanoma 90% | UACC-62 melanoma 96.2% | LOX IMVI melanoma 95.6% | SK-MEL-28 melanoma 94.2%

O=C1Cc2ccccc2C(=O)N1
inactive: HCT-15 colon 99.2% | SNB-75 CNS 96.1% | SNB-19 CNS 106% | U251 CNS 86.1% | PC-3 prostate 95.2% | SK-MEL-5 melanoma 106% | UACC-62 melanoma 92.2% | LOX IMVI melanoma 42.1% | SK-MEL-28 melanoma 106%

CC1(C)CC(=O)NC1=O
inactive: HCT-15 colon 110% | SNB-75 CNS 82% | SNB-19 CNS 101% | U251 CNS 101% | PC-3 prostate 104% | SK-MEL-5 melanoma 100% | UACC-62 melanoma 99.6% | LOX IMVI melanoma 95.9% | SK-MEL-28 melanoma 105%

Clc1ccc2c(c1)N(C1CCCN(Cc3ccccc3)C1)c1ccccc1S2 (stereo not drawn)
inactive: HCT-15 colon 26.6% | SNB-75 CNS 27.6% | SNB-19 CNS 41.6% | U251 CNS 17.4% | PC-3 prostate 45% | SK-MEL-5 melanoma 23.3% | UACC-62 melanoma 44% | LOX IMVI melanoma 57% | SK-MEL-28 melanoma 56.9%

Cc1ccc2cccc([N+](=O)[O-])c2n1
inactive: HCT-15 colon 105% and 96.9% | SNB-75 CNS 106% and 79.5% | SNB-19 CNS 109% and 99% | U251 CNS 105% and 103% | PC-3 prostate 99.7% and 102% | SK-MEL-5 melanoma 99.1% and 105% | UACC-62 melanoma 102% | LOX IMVI melanoma 100% and 94.8% | SK-MEL-28 melanoma 109% and 111%

CCOC(=O)C1=C(C)NC(C)=C(C(=O)OCC)C1
inactive: HCT-15 colon 108% and 90.8% | SNB-75 CNS 83.1% and 76.6% | SNB-19 CNS 99.5% | U251 CNS 104% and 91.2% | PC-3 prostate 82.4% and 104% | SK-MEL-5 melanoma 101% and 103% | UACC-62 melanoma 94.4% and 102% | LOX IMVI melanoma 98.4% and 102% | SK-MEL-28 melanoma 105% and 101%

COC(=O)c1cc(C(=O)OC)cc([N+](=O)[O-])c1
inactive: HCT-15 colon 105% | SNB-19 CNS 118% | U251 CNS 94.4% | PC-3 prostate 98.7% | SK-MEL-5 melanoma 109% | UACC-62 melanoma 102% | LOX IMVI melanoma 104% | SK-MEL-28 melanoma 108%

O=C1C=CC[C@H](/C=C/c2ccccc2)O1
12.8% (inactive) and -30% (active): U251 CNS
33.4% (inactive) and -52.8% (active): HCT-15 colon
81.7% (inactive) and 6.21% (active): UACC-62 melanoma
31.7% (inactive) and -11.8% (active): SK-MEL-5 melanoma
inactive: SNB-75 CNS 53.8% and 70.9% | SNB-19 CNS 66.3% and 17.5% | PC-3 prostate 20.2% and 13%
active: LOX IMVI melanoma 5.77% and -35.8%
40.3% (inactive) and -22.5% (active): SK-MEL-28 melanoma

Cc1ccc(NC(=S)N/C=C(\c2ccccc2)S(=O)Cc2ccccc2)c(C)c1 (stereo not drawn)
inactive: HCT-15 colon 103% | SNB-75 CNS 87.2% | SNB-19 CNS 100% | PC-3 prostate 86% | SK-MEL-5 melanoma 98.7% | UACC-62 melanoma 92.2% | LOX IMVI melanoma 102% | SK-MEL-28 melanoma 112%

COc1ccc(CCNC(=S)NN)cc1OC
inactive: HCT-15 colon 123% | SNB-75 CNS 106% | SNB-19 CNS 127% | U251 CNS 105% | PC-3 prostate 101% | SK-MEL-5 melanoma 103% | UACC-62 melanoma 115% | LOX IMVI melanoma 103% | SK-MEL-28 melanoma 114%

CC(O)CCNC(c1ccccc1)C(O)c1ccccc1 (stereo not drawn)
inactive: HCT-15 colon 109% | SNB-75 CNS 96.5% | SNB-19 CNS 103% | U251 CNS 106% | PC-3 prostate 94.8% | SK-MEL-5 melanoma 109% | LOX IMVI melanoma 99% | SK-MEL-28 melanoma 112%

CN(C)C(=N)N=C(N)N
inactive: HCT-15 colon 83.1% and 121% | SNB-19 CNS 106% and 108% | U251 CNS 81.1% and 118% | PC-3 prostate 104% | SK-MEL-5 melanoma 103% and 131% | UACC-62 melanoma 99.7% and 120% | LOX IMVI melanoma 87% and 110% | SK-MEL-28 melanoma 116% and 106%

CCN(C)c1ccccc1
inactive: HCT-15 colon 101% | SNB-75 CNS 79.2% | SNB-19 CNS 106% | U251 CNS 99% | PC-3 prostate 95.8% | SK-MEL-5 melanoma 100% | LOX IMVI melanoma 98.4% | SK-MEL-28 melanoma 105%

OCCSc1ccc(Cl)cc1
inactive: HCT-15 colon 104% and 102% | SNB-75 CNS 96.7% and 83% | SNB-19 CNS 118% and 94.6% | U251 CNS 102% and 96.6% | PC-3 prostate 101% and 81.5% | SK-MEL-5 melanoma 108% and 98.3% | UACC-62 melanoma 110% and 98.1% | LOX IMVI melanoma 98.4% and 101% | SK-MEL-28 melanoma 121% and 93.3%

Cc1onc(-c2c(F)cccc2Cl)c1-c1ncc(-c2ccc(Cl)cc2)o1
25.4% (inactive) and 6.61% (active): SK-MEL-5 melanoma
inactive: HCT-15 colon 29.5% and 16.4% | SNB-75 CNS 84% and 62% | SNB-19 CNS 80.7% and 40% | U251 CNS 41.1% | PC-3 prostate 31% and 34.5% | UACC-62 melanoma 29.7% and 32.2% | LOX IMVI melanoma 12.5% | SK-MEL-28 melanoma 68.8% and 50.2%

CC(=O)Oc1ccc(C2(c3ccc(OC(C)=O)cc3)C(=O)Nc3ccccc32)cc1
inactive: HCT-15 colon 67.3% and 73% | SNB-19 CNS 108% and 101% | U251 CNS 108% and 102% | PC-3 prostate 65.3% and 52.3% | SK-MEL-5 melanoma 96.8% and 95% | UACC-62 melanoma 84.2% and 87.3% | LOX IMVI melanoma 53.9% and 46.7% | SK-MEL-28 melanoma 99.6% and 108%

CN(C)CC(CN(C)C)C(O)c1ccccc1 (stereo not drawn)
inactive: HCT-15 colon 99.3% | SNB-19 CNS 109% | PC-3 prostate 101% | SK-MEL-5 melanoma 106% | UACC-62 melanoma 106% | LOX IMVI melanoma 97.8% | SK-MEL-28 melanoma 105%

CC1CC(O)CC(C)(C)C1.CC1CC(O)CC(C)(C)C1.CC1CC(O)CC(C)(C)C1.CC1CC(O)CC(C)(C)C1.[Ti] (stereo not drawn)
inactive: HCT-15 colon 110% | SNB-75 CNS 113% | SNB-19 CNS 93.4% | U251 CNS 99.2% | PC-3 prostate 90.4% | SK-MEL-5 melanoma 104% | UACC-62 melanoma 76.2% | LOX IMVI melanoma 106% | SK-MEL-28 melanoma 118%

CCN(CC)CCO/N=C1\CC(c2ccc(OC)c(OC)c2)Oc2ccccc21 (stereo not drawn)
inactive: HCT-15 colon 88.6% | SNB-75 CNS 68% | SNB-19 CNS 98.5% | U251 CNS 93.6% | PC-3 prostate 83% | SK-MEL-5 melanoma 93.4% | UACC-62 melanoma 107% | LOX IMVI melanoma 89.6% | SK-MEL-28 melanoma 107%

O=C(N=C1C(=O)C2(CCCCC2)C2(N=C(c3ccccc3)OC2=O)C12CCCCC2)c1ccccc1 (stereo not drawn)
inactive: HCT-15 colon 62.3% | SNB-19 CNS 71.5% | U251 CNS 59.6% | PC-3 prostate 42.8% | SK-MEL-5 melanoma 64.6% | LOX IMVI melanoma 71.5% | SK-MEL-28 melanoma 84.5%

Cc1nc(Nc2ccc(Cl)cc2)c2cnn(-c3ccccc3)c2n1
inactive: HCT-15 colon 94.8% | SNB-19 CNS 102% | U251 CNS 98.8% | PC-3 prostate 99.6% | SK-MEL-5 melanoma 94.4% | UACC-62 melanoma 100% | LOX IMVI melanoma 97.9% | SK-MEL-28 melanoma 102%

CCN(CC)Cc1cc2[nH]c3c4ccc(Cl)cc4ncc3c2cc1OC
inactive: HCT-15 colon 45.9% and 16.8% | SNB-19 CNS 104% and 103% | PC-3 prostate 52.4% and 70% | UACC-62 melanoma 35% and 110%
-90% (active) and 115% (inactive): SK-MEL-28 melanoma
active: SK-MEL-5 melanoma -97.7% | LOX IMVI melanoma -71.8% and -38.7%

CN(C)C(=S)N(C)C
inactive: HCT-15 colon 102% | SNB-75 CNS 86.3% | SNB-19 CNS 110% | U251 CNS 105% | PC-3 prostate 92.9% | SK-MEL-5 melanoma 108% | UACC-62 melanoma 108% | LOX IMVI melanoma 98.4% | SK-MEL-28 melanoma 118%

Cc1cc(NC(=O)NC(=O)c2ccccc2N(C)C)ccc1Oc1ncc(Br)cn1
-31% (active) and 31% (inactive): HCT-15 colon
-28.2% (active) and 12.9% (inactive): SNB-75 CNS
-10.1% (active) and 25.9% (inactive): PC-3 prostate
active: U251 CNS -43.4% | SK-MEL-5 melanoma 2.16% and 0.678%
inactive: SNB-19 CNS 29.2% and 42.7% | UACC-62 melanoma 30.4% and 37% | LOX IMVI melanoma 27.3% and 49.7% | SK-MEL-28 melanoma 68.1%

CC1NC(C)c2ccc3ccccc3c2O1 (stereo not drawn)
inactive: HCT-15 colon 106% | SNB-75 CNS 85.6% | SNB-19 CNS 104% | PC-3 prostate 93.3% | SK-MEL-5 melanoma 104% | UACC-62 melanoma 93.7% | LOX IMVI melanoma 97.7% | SK-MEL-28 melanoma 111%

O=C(O)C#Cc1ccc(Cl)cc1
inactive: HCT-15 colon 103% | SNB-19 CNS 99.8% | U251 CNS 93.8% | PC-3 prostate 92% | SK-MEL-5 melanoma 96.1% | UACC-62 melanoma 95.7% | LOX IMVI melanoma 91.5% | SK-MEL-28 melanoma 107%
